# Over roughly 2,900 compounds, “IRF Lucia reporter activity, fold change vs agonist alone” has its median near 0.9; the highest 2% begin near 2.8. What follows is part of a selection rich in the highest values, with near analogues and random picks from the rest.
# Columns and labels:
# [1] = tested on: RAW-Dual; test: IRF Lucia reporter activity, fold change vs agonist alone; higher = enhanced IRF activity; settings: library stock concentration (final ~1000-fold dilution): 10 mM; cytotoxicity flag (confluency mask): not cytotoxic; agonist: MPLA (TLR4) […]
# How it was run: (§1)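 Supernatant from RAW-Dual macrophages was read after 20 hours for IRF by QuantiLuc luminescence and for NF-κB by QuantiBlue absorbance at 620 nm. The cells (50,000 cells/well in DMEM, 384-well plates, 37 °C, 5% CO2) had received 50 nL of library stock by pin tool and, 1 h later, a PRR agonist. Reporter activity is expressed relative to agonist-alone wells as fold change, and wells were flagged cytotoxic if IncuCyte confluency was under 70% of agonist controls in both mask sets.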
# [2] = tested on: RAW-Dual; test: IRF Lucia reporter activity, fold change vs agonist alone; cytotoxicity flag (confluency mask): not cytotoxic; higher = enhanced IRF activity
# How it was run: as §1
# [3] = tested on: RAW-Dual; test: IRF Lucia reporter activity, fold change vs agonist alone; cytotoxicity flag (confluency mask): cytotoxic (confluency <70% of control); higher = enhanced IRF activity
# How it was run: as §1
# [4] = agonist: 3'3'-cGAMP (STING) 10 ug/mL
structure (smiles),measurement,setting,value
CCC1/C=C(\C)CC(C)CC(OC)C2OC(O)(C(=O)C(=O)N3CCCCC3C(=O)OC(/C(C)=C/C3CCC(Cl)C(OC)C3)C(C)C(O)CC1=O)C(C)CC2OC (centres undefined),IRF Lucia reporter activity,[1],1.02
COC1CC2CCC(C)C(O)(O2)C(=O)C(=O)N2CCCCC2C(=O)OC(C(C)CC2CCC(OC(=O)C(C)(CO)CO)C(OC)C2)CC(=O)C(C)C=C(C)C(O)C(OC)C(=O)C(C)CC(C)C=CC=CC=C1C (centres undefined) (library stock concentration (final ~1000-fold dilution): 10 mM),IRF Lucia reporter activity,[2]; [4],0.69
same,IRF Lucia reporter activity,[2]; agonist: LPS (TLR4) 0.1 ug/mL,2.98
COC1CC2CCC(C)C(O)(O2)C(=O)C(=O)N2CCCCC2C(=O)OC(C(C)CC2CCC(n3cnnn3)C(OC)C2)CC(=O)C(C)C=C(C)C(O)C(OC)C(=O)C(C)CC(C)C=CC=CC=C1C (centres undefined),IRF Lucia reporter activity,[1],0.832
COC1CC2CCC(C)C(O)(O2)C(=O)C(=O)N2CCCCC2C(=O)OC(C(C)CC2CCC(O)C(OC)C2)CC(=O)C(C)C=C(C)C(O)C(OC)C(=O)C(C)CC(C)C=CC=CC=C1C (centres undefined) (library stock concentration (final ~1000-fold dilution): 10 mM),IRF Lucia reporter activity,[2]; [4],1.05
same,IRF Lucia reporter activity,[2]; agonist: LPS (TLR4) 0.1 ug/mL,2.09
COC1CC2CCC(C)C(O)(O2)C(=O)C(=O)N2CCCCC2C(=O)OC(C(C)CC2CCC(n3cnnn3)C(OC)C2)CC(=O)C(C)C=C(C)C(O)C(OC)C(=O)C(C)CC(C)C=CC=CC=C1C (centres undefined) (library stock concentration (final ~1000-fold dilution): 10 mM),IRF Lucia reporter activity,[2]; [4],0.943
same,IRF Lucia reporter activity,[2]; agonist: LPS (TLR4) 0.1 ug/mL,0.694
CCC1/C=C(\C)CC(C)CC(OC)C2OC(O)(C(=O)C(=O)N3CCCCC3C(=O)OC(/C(C)=C/C3CCC(Cl)C(OC)C3)C(C)C(O)CC1=O)C(C)CC2OC (centres undefined) (library stock concentration (final ~1000-fold dilution): 10 mM),IRF Lucia reporter activity,[2]; [4],0.715
same,IRF Lucia reporter activity,[2]; agonist: LPS (TLR4) 0.1 ug/mL,1.66
COC1CC2CCC(C)C(O)(O2)C(=O)C(=O)N2CCCCC2C(=O)OC(C(C)CC2CCC(OCCO)C(OC)C2)CC(=O)C(C)C=C(C)C(O)C(OC)C(=O)C(C)CC(C)C=CC=CC=C1C (centres undefined),IRF Lucia reporter activity,[1],3.06
COC1CC2CCC(C)C(O)(O2)C(=O)C(=O)N2CCCCC2C(=O)OC(C(C)CC2CCC(OCCO)C(OC)C2)CC(=O)C(C)C=C(C)C(O)C(OC)C(=O)C(C)CC(C)C=CC=CC=C1C (centres undefined) (library stock concentration (final ~1000-fold dilution): 10 mM),IRF Lucia reporter activity,[2]; [4],1.28
same,IRF Lucia reporter activity,[2]; agonist: LPS (TLR4) 0.1 ug/mL,2.63
COC1CC2CCC(C)C(O)(O2)C(=O)C(=O)N2CCCCC2C(=O)OC(C(C)CC2CCC(O)C(OC)C2)CC(=O)C(C)C=C(C)C(O)C(OC)C(=O)C(C)CC(C)C=CC=CC=C1C (centres undefined) (library stock concentration (final ~1000-fold dilution): .1 mM),IRF Lucia reporter activity,[2]; [4],0.922
same,IRF Lucia reporter activity,[2]; agonist: LPS (TLR4) 0.1 ug/mL,0.698
COC1CC2CCC(C)C(O)(O2)C(=O)C(=O)N2CCCCC2C(=O)OC(C(C)CC2CCC(OP(C)(C)=O)C(OC)C2)CC(=O)C(C)C=C(C)C(O)C(OC)C(=O)C(C)CC(C)C=CC=CC=C1C (centres undefined),IRF Lucia reporter activity,[1],1.24
COC1CC2CCC(C)C(O)(O2)C(=O)C(=O)N2CCCCC2C(=O)OC(C(C)CC2CCC(O)C(OC)C2)CC(=O)C(C)C=C(C)C(O)C(OC)C(=O)C(C)CC(C)C=CC=CC=C1C (centres undefined),IRF Lucia reporter activity,[1],1.46
COC1CC2CCC(C)C(O)(O2)C(=O)C(=O)N2CCCCC2C(=O)OC(C(C)CC2CCC(OC(=O)C(C)(CO)CO)C(OC)C2)CC(=O)C(C)C=C(C)C(O)C(OC)C(=O)C(C)CC(C)C=CC=CC=C1C (centres undefined),IRF Lucia reporter activity,[1],4.11
CCCc1nc(C)c2c(=O)[nH]c(-c3cc(S(=O)(=O)N4CCN(CC)CC4)ccc3OCC)nn12.Cl.O.O.O (library stock concentration (final ~1000-fold dilution): 10 mM),IRF Lucia reporter activity,[2]; [4],0.839
same,IRF Lucia reporter activity,[2]; agonist: LPS (TLR4) 0.1 ug/mL,0.967
CCCc1nc(C)c2c(=O)[nH]c(-c3cc(S(=O)(=O)N4CCN(CC)CC4)ccc3OCC)nn12.Cl.O.O.O,IRF Lucia reporter activity,[1],0.917
O=C(NCCN1CCOCC1)Nc1nc2ccc(Sc3nnc4ccc(-c5ccc(F)cc5)nn34)cc2s1,IRF Lucia reporter activity,[1],0.994
O=C(NCCN1CCOCC1)Nc1nc2ccc(Sc3nnc4ccc(-c5ccc(F)cc5)nn34)cc2s1 (library stock concentration (final ~1000-fold dilution): 10 mM),IRF Lucia reporter activity,[2]; [4],1.09
same,IRF Lucia reporter activity,[2]; agonist: LPS (TLR4) 0.1 ug/mL,1.23
CC1=C(CSC(=S)N2CCCCC2)C(=O)c2ccccc2C1=O (library stock concentration (final ~1000-fold dilution): 10 mM),IRF Lucia reporter activity,[3]; [4],0.553
same,IRF Lucia reporter activity,[3]; agonist: LPS (TLR4) 0.1 ug/mL,0.0143
COc1cc2c(cc1OC(C)C)C(c1ccc(Cl)cc1)N(c1ccc(N(C)CC3CCC(N4CCN(C)C(=O)C4)CC3)cc1)C(=O)C2 (centres undefined) (library stock concentration (final ~1000-fold dilution): 10 mM),IRF Lucia reporter activity,[2]; [4],0.135
same,IRF Lucia reporter activity,[2]; agonist: LPS (TLR4) 0.1 ug/mL,1.35
CC(N)C1CCC(C(=O)Nc2ccncc2)CC1.Cl.Cl (centres undefined),IRF Lucia reporter activity,[1],0.773
CC(N)C1CCC(C(=O)Nc2ccncc2)CC1.Cl.Cl (centres undefined) (library stock concentration (final ~1000-fold dilution): 10 mM),IRF Lucia reporter activity,[2]; [4],0.926
same,IRF Lucia reporter activity,[2]; agonist: LPS (TLR4) 0.1 ug/mL,0.81
Nc1ccc(-c2cccc(C(=O)Nc3cnc4nc(N5CCOCC5)oc4c3)n2)cn1 (library stock concentration (final ~1000-fold dilution): 10 mM),IRF Lucia reporter activity,[2]; [4],0.717
same,IRF Lucia reporter activity,[2]; agonist: LPS (TLR4) 0.1 ug/mL,1.48
Nc1ccc(C(=O)Nc2cccc(-c3nc(N4CCOCC4)c4oc5ncccc5c4n3)c2)cn1 (library stock concentration (final ~1000-fold dilution): 10 mM),IRF Lucia reporter activity,[2]; [4],0.205
same,IRF Lucia reporter activity,[2]; agonist: LPS (TLR4) 0.1 ug/mL,3.93
Nc1ccc(C(=O)Nc2cccc(-c3nc(N4CCOCC4)c4oc5ncccc5c4n3)c2)cn1,IRF Lucia reporter activity,[1],3.52
Oc1cccc(-c2nc(N3CCOCC3)c3oc4ncccc4c3n2)c1,IRF Lucia reporter activity,[1],1.42
Oc1cccc(-c2nc(N3CCOCC3)c3oc4ncccc4c3n2)c1 (library stock concentration (final ~1000-fold dilution): 10 mM),IRF Lucia reporter activity,[2]; [4],0.381
same,IRF Lucia reporter activity,[2]; agonist: LPS (TLR4) 0.1 ug/mL,1.94
